Reference: PubChem BioAssay (NCI)
This is part of a sample that, as a whole, favours compounds with a hit. Of some 83,000 tested, about 20% had one in any assay.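 Values shown are percent growth following 48 h exposure of cells in 96-well plates to a single concentration of compound; below 10 was considered active.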 A number with no mark means an inactive call. Active and inactive are the calls of the source.

How the values were obtained:
Assay in all cases: NCI-60 one-dose screen, 48 h (100 = growth as untreated, 0 = no growth, -100 = all killed)
Settings in all cases: 10 µM unless noted
SR leukemia = test system: SR leukemia
RPMI-8226 leukemia = test system: RPMI-8226 leukemia
OVCAR-8 ovarian = test system: OVCAR-8 ovarian
OVCAR-5 ovarian = test system: OVCAR-5 ovarian
OVCAR-4 ovarian = test system: OVCAR-4 ovarian
SK-OV-3 ovarian = test system: SK-OV-3 ovarian
IGROV1 ovarian = test system: IGROV1 ovarian
OVCAR-3 ovarian = test system: OVCAR-3 ovarian
NCI/ADR-RES ovarian = test system: NCI/ADR-RES ovarian
T-47D breast = test system: T-47D breast
BT-549 breast = test system: BT-549 breast
MDA-MB-435 melanoma = test system: MDA-MB-435 melanoma
MCF7 breast = test system: MCF7 breast
HCT-116 colon = test system: HCT-116 colon
HCC-2998 colon = test system: HCC-2998 colon
KM12 colon = test system: KM12 colon
MDA-MB-468 breast = test system: MDA-MB-468 breast
HS 578T breast = test system: HS 578T breast
SW-620 colon = test system: SW-620 colon

| Compound | growth (SR leukemia) | growth (RPMI-8226 leukemia) | growth (OVCAR-8 ovarian) | growth (OVCAR-5 ovarian) | growth (OVCAR-4 ovarian) | growth (SK-OV-3 ovarian) | growth (IGROV1 ovarian) | growth (OVCAR-3 ovarian) | growth (NCI/ADR-RES ovarian) | growth (T-47D breast) | growth (BT-549 breast) | growth (MDA-MB-435 melanoma) | growth (MCF7 breast) | growth (HCT-116 colon) | growth (HCC-2998 colon) | growth (KM12 colon) | growth (MDA-MB-468 breast) | growth (HS 578T breast) | growth (SW-620 colon) |
| --- | --- | --- | --- | --- | --- | --- | --- | --- | --- | --- | --- | --- | --- | --- | --- | --- | --- | --- | --- |
| Cc1ncsc1-c1ccc(CNC(=O)[C@@H]2C[C@@H](O)CN2C(=O)[C@@H](NC(=O)C2(F)CC2)C(C)(C)C)c(OCCOCCOCCOCCOc2nc(Nc3cc(S(C)(=O)=O)ccc3N[C@@H](c3cccc4c3OC(F)(F)O4)c3ncccc3Cl)nc(N3CCNCC3)n2)c1 | 26.3% | 13.6% | 98.4% | 99% | 91.6% | 111% | 72.2% | 89.1% | 103% | 76.6% | -34.3% (active) | 86.9% | 5.45% (active) | 69.5% | 71.2% | 71.2% | -19.8% (active) | – | – |
| CC(C)c1ccc2c(N)c(C(=O)Nc3cccc(C(F)(F)F)c3)sc2n1 | 40.4% | 32.1% | 90.7% | 85% | 78.1% | 87.2% | 108% | 94.1% | 71.7% | 51.8% | 112% | 82.5% | 70.3% | 81.4% | 73.1% | 43.2% | 13.2% | – | – |
| CC1=C(C(=O)c2ccccc2)C(c2cccc(Cl)c2Cl)n2c(nc3ccccc32)N1 (stereo unspecified) | 39.2% | 86% | 26.3% | 60.3% | 65.2% | 33.7% | 77.7% | 35.5% | 19.1% | 76.6% | 52.4% | 72.1% | 26.7% | 50.1% | 88% | 92% | -38.3% (active) | – | – |
| COc1ccc(NC(=O)c2sc3nc(C(C)C)ccc3c2N)cc1 | 60% | 54.5% | 89.1% | 83.2% | 56.7% | 97.9% | 100% | 93.9% | 59.6% | 42% | 88.5% | 87.5% | 79.5% | 94.7% | 100% | 78.2% | 55.8% | – | – |
| O=C(O)c1ccc(-c2ccc(/C=N/NC(=O)c3[nH]c4ccc(Br)cc4c3-c3ccccc3)s2)cc1 | 0.386% (active) | 12.1% | 20.2% | 35.5% | 22.5% | 16.8% | 14.7% | 2.13% (active) | 19.9% | 16% | 8.87% (active) | 4.27% (active) | 7.47% (active) | 11.1% | -66% (active) | -14.8% (active) | 3.12% (active) | – | – |
| Cc1cc(C)cc(C(=O)Nc2cccc(-c3cn(-c4ccc(S(N)(=O)=O)cc4)nn3)c2)c1 | 51.6% | 89.8% | 18.7% | 81.5% | 42.1% | 9.56% (active) | 15.4% | 87.4% | 55.9% | 35% | 67.8% | 85.9% | 31.5% | 39.8% | 49.9% | 36.1% | 41% | – | – |
| O=C(/C=C/c1ccc(-c2ccccc2)cc1)c1nc2ccccc2n1Cc1ccc(F)cc1 | 1.5% (active) | -2.77% (active) | 46% | 43.5% | 55.2% | 82.2% | 55.7% | 28.8% | 49.6% | 18.3% | 27.5% | 15.6% | 14.7% | 13.8% | 31.5% | 49.4% | 25.8% | – | – |
| C=C1CC[C@@H]2[C@]3(C)COC(c4cn(-c5ccccc5)nc4-c4ccccc4)O[C@@H]3CC[C@@]2(C)[C@@H]1C/C=C1/C(=O)OC[C@H]1O (stereo partly specified) | -32.7% (active) | -10.3% (active) | -49.5% (active) | -50.5% (active) | -30.4% (active) | 12.6% | -76.7% (active) | -77.8% (active) | -69.4% (active) | -62.9% (active) | -88.9% (active) | -65.9% (active) | -9.94% (active) | -97.5% (active) | -97.7% (active) | -56.2% (active) | -90.1% (active) | – | – |
| CC1=C(C(=O)OC(C)C)C(c2cccc(O)c2)NC(=S)N1 (stereo unspecified) | 90.7% | 88.9% | 104% | 104% | 98% | 97.9% | 110% | 120% | 105% | 93.7% | 127% | 104% | 90.6% | 102% | 105% | 106% | 92% | – | – |
| O=C(N/N=C/c1ccc(-c2ccc(O)cc2)o1)c1[nH]c2ccc(Br)cc2c1-c1ccccc1 | -9.54% (active) | -9.92% (active) | -33.5% (active) | 1.22% (active) | 24.4% | 19.6% | -17.3% (active) | -41.1% (active) | -12.1% (active) | 19% | -13.3% (active) | -14.7% (active) | -3.44% (active) | 4.35% (active) | -23.6% (active) | 2.17% (active) | -16.6% (active) | – | – |
| O=C(O)c1cccc(-c2ccc(/C=N/NC(=O)c3[nH]c4ccc(Br)cc4c3-c3ccccc3)o2)c1 | 21.1% | 96.5% | 66.4% | 107% | 73% | 110% | 85% | 17.1% | 73.7% | 55.3% | 34.7% | 43.9% | 53.1% | 66.2% | 84.8% | 79.3% | -12.6% (active) | – | – |
| N#Cc1c(-c2cccc(Cl)c2Cl)cc(-c2ccc3ccccc3c2)[nH]c1=O | 67.4% | 68.3% | 41.5% | 77.4% | 4.49% (active) | 99.7% | 65.1% | 31.6% | 42.4% | 37.6% | -5.5% (active) | 94.9% | 52.9% | 2.78% (active) | 75.6% | 98.4% | 71.4% | – | – |
| Cc1ccc2c(N)c(C(=O)Nc3ccc(OC(F)(F)F)cc3)sc2n1 | 56.5% | 46.9% | 76.2% | 84.5% | 52.1% | 68.2% | 61.5% | 83% | 52.4% | 27.3% | 86.8% | 68.9% | 39.4% | 58.8% | 90.9% | 66.5% | 15.9% | – | – |
| CC(=O)Oc1ccccc1C(=O)[Se]C(=NC1CCCCC1)NC1CCCCC1 | -15.7% (active) | 4.77% (active) | -81.8% (active) | -89.6% (active) | -85.9% (active) | -99.1% (active) | -94% (active) | -71.6% (active) | – | -43.3% (active) | -91.7% (active) | -77.2% (active) | -82.1% (active) | -69.9% (active) | -92.6% (active) | -67.8% (active) | -77.8% (active) | – | – |
| C=C1CC[C@@H]2[C@]3(C)COC(c4ccco4)O[C@@H]3CC[C@@]2(C)[C@@H]1C/C=C1/C(=O)OCC1OC(C)=O (stereo partly specified) | -21% (active) | -30.9% (active) | -8.73% (active) | 35.8% | 48.2% | – | 9.51% (active) | -28.9% (active) | 8.21% (active) | 45.5% | -4.43% (active) | 31.9% | 13.4% | -52% (active) | 31.8% | 52.4% | -2.37% (active) | 66.8% | -8.09% (active) |
| COc1ccc2nc(Nc3cccc(NC(=O)c4ccc(CN5CCCN(C)CC5)c(C(F)(F)F)c4)c3)ccc2c1 | 4.09% (active) | -31.7% (active) | 2.26% (active) | -84.5% (active) | -94.4% (active) | -62.4% (active) | -56.4% (active) | -48.8% (active) | -43.1% (active) | -44.6% (active) | -61.4% (active) | -42.8% (active) | -62.8% (active) | -47.1% (active) | -62.6% (active) | -47.5% (active) | -71.1% (active) | – | – |
| N#Cc1c(-c2cccc3ccccc23)cc(-c2cccc(OCC(=O)O)c2)[nH]c1=O | 87.2% | 96.5% | 98.9% | 89.9% | 91.9% | 108% | 110% | 104% | – | 105% | 114% | 101% | 96.1% | 103% | 110% | 103% | 98.7% | – | – |
| CCOC(=O)COc1c(OC)c(OC)cc2oc(-c3cccc(C(=O)Nc4ccc(Cl)cc4)c3)cc(=O)c12 | 18.4% | 38.5% | 52% | 81.4% | 68.8% | – | 54.4% | 23.3% | 36.5% | 47.5% | 21.2% | -11.8% (active) | 15.7% | 22.7% | 76% | 16.2% | 68% | 49.6% | 37.6% |
